Source: PubChem BioAssay (Broad Institute)
Shown is part of a subset that was picked to be rich in hits.
miR-122 inh: activators of miR-122 sensor in Huh7 cells | Huh7 psiCHECK-miR122 Renilla luciferase sensor, 48 h | activation, % at 12.5 µM | actives 0.14% (n = 340,000);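 active = mean activation of 30% or more, with every replicate also reaching 30%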;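 also: 0% = median of neutral control wells and 100% = median of positive control wells; higher luciferase signal means stronger suppression of miR-122 activity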
Numbers without * were called inactive.

Screening CC(C)CC#Cc1ccc2c(c1)O[C@@H](CN(C)C(=O)C1CCOCC1)[C@@H](C)CN([C@@H](C)CO)S2(=O)=O returned miR-122 inh -29.
`Cc1ccc(-c2cnc3c(c2)C(=O)N([C@H](C)CO)C[C@H](C)[C@@H](CN(C)C(=O)Cc2ccncc2)O3)cc1` gave miR-122 inh -3.
For CC(C)C#Cc1cnc2c(c1)C(=O)N([C@H](C)CO)C[C@H](C)[C@@H](CN(C)C(=O)c1ccccc1)O2 the results were miR-122 inh 3.
`O=C(Cc1cccs1)Nc1ccc(S(=O)(=O)N2CCCCC2)cc1` gave miR-122 inh -132.
`C[C@H](CO)N1C[C@H](C)[C@@H](CN(C)Cc2ccccc2F)Oc2ncc(/C=C/c3ccccc3)cc2C1=O` gave miR-122 inh -1.
Screening CC(C)Oc1ccc(CNCCC2(C(C)C)CCOC(C)(C)C2)cc1 (stereo not drawn) returned miR-122 inh 71*.
CCCCNC(=O)Nc1nnc(-c2ccc(OCC)cc2)o1 was read as miR-122 inh 36*.
For CCN(C[C@H]1[C@H](c2ccccc2)[C@@H](CO)N1C(=O)COC)S(C)(=O)=O the results were miR-122 inh -92.
`COc1cccc(-c2cnc3c(c2)C(=O)N([C@@H](C)CO)C[C@H](C)[C@@H](CN(C)C(=O)CC2CC2)O3)c1` gave miR-122 inh -15.
For C[C@@H]1CN([C@H](C)CO)C(=O)c2cc(C3=CCCCC3)cnc2O[C@@H]1CN(C)C(=O)Cc1ccccc1 the results were miR-122 inh 0.
Screening CC(C)C(=O)Nc1ccc2c(c1)C(=O)N(C)[C@H]1CC[C@@H](CC(=O)NCC3CC3)O[C@@H]1CO2 returned miR-122 inh -92.
Screening COCC(=O)N(C)C[C@H]1Oc2cc(C#Cc3cccnc3)ccc2S(=O)(=O)N([C@@H](C)CO)C[C@@H]1C returned miR-122 inh 55*.
Screening Cc1ccc(S(=O)(=O)c2ccc([N+](=O)[O-])cn2)cc1 returned miR-122 inh 33*.
For C[C@@H]1CN([C@H](C)CO)S(=O)(=O)c2ccc(C3=CCCCC3)cc2O[C@@H]1CN(C)S(C)(=O)=O the results were miR-122 inh -25.
Cc1cc(C)c(C)c(S(=O)(=O)NCc2ccncc2)c1C was read as miR-122 inh -122.
For C[C@@H]1CN([C@@H](C)CO)C(=O)c2cc(Br)cnc2O[C@H]1CN(C)Cc1ccc2c(c1)OCO2 the results were miR-122 inh 5.
`CO[C@H]1CN(C)C(=O)c2ccc(NC(=O)Nc3cccc(F)c3)cc2OC[C@@H](C)N(C)C[C@@H]1C` gave miR-122 inh -2.
Screening C[C@H](CO)N1C[C@H](C)[C@@H](CN(C)CC2CCCCC2)Oc2c(NS(=O)(=O)c3cccs3)cccc2C1=O returned miR-122 inh 33*.
Cc1noc(C)c1NC(=O)N(C)C[C@@H]1Oc2cc(C#CCC(C)C)ccc2S(=O)(=O)N([C@@H](C)CO)C[C@H]1C was read as miR-122 inh 3.
For C[C@H](CO)N1C[C@H](C)[C@@H](CN(C)Cc2ccccc2F)Oc2ncc(-c3ccccc3F)cc2C1=O the results were miR-122 inh -4.
For Cc1c(Cl)sn(-c2ccc(Cl)cc2)c1=O the results were miR-122 inh 70*.
For Cc1noc(C)c1NC(=O)N(C)C[C@H]1Oc2cc(C#CCC(C)C)ccc2S(=O)(=O)N([C@H](C)CO)C[C@H]1C the results were miR-122 inh -45.
Screening C[C@H](CO)N1C[C@H](C)[C@@H](CN(C)C(=O)C2CCOCC2)Oc2ncc(C#Cc3ccccc3F)cc2C1=O returned miR-122 inh -6.
`CCCNC(=O)N(C)C[C@H]1Oc2cc(-c3ccccc3)ccc2S(=O)(=O)N([C@H](C)CO)C[C@@H]1C` gave miR-122 inh -32.
`COc1ccccc1-c1ccc2c(c1)O[C@H](CN(C)S(=O)(=O)c1ccccc1)[C@H](C)CN([C@@H](C)CO)S2(=O)=O` gave miR-122 inh -17.
For CCC(=O)Nc1ccc(S(=O)(=O)NCCc2ccccc2)cc1 the results were miR-122 inh -111.
COc1cccc(-c2ccc3c(c2)O[C@@H](CN(C)Cc2cccnc2)[C@H](C)CN([C@@H](C)CO)S3(=O)=O)c1 was read as miR-122 inh -6.
`CCCCNc1cc(C)nc(NCc2ccccc2)n1` gave miR-122 inh 41*.
Screening CNC[C@@H]1Oc2cc(C#C[C@@H](C)O)ccc2S(=O)(=O)N([C@H](C)CO)C[C@H]1C returned miR-122 inh 5.
Screening CCCN(C)C[C@H]1Oc2cc(C#CC(C)C)ccc2S(=O)(=O)N([C@H](C)CO)C[C@H]1C returned miR-122 inh -22.
`C[C@H](CO)N1C[C@H](C)[C@H](CN(C)C(=O)C2CCOCC2)Oc2cc(-c3ccc(C(=O)N(C)C)cc3)ccc2S1(=O)=O` gave miR-122 inh 4.
`C[C@@H]1CN([C@H](C)CO)C(=O)c2cc(C3=CCCCC3)cnc2O[C@@H]1CN(C)Cc1cccc(F)c1` gave miR-122 inh 4.
For COc1ccc(OC)c(Nc2cc(C)nc3ccc(C)cc23)c1 the results were miR-122 inh 32*.
Screening C[C@@H]1CN([C@H](C)CO)C(=O)c2cc(C#C[C@@H](C)O)cnc2O[C@@H]1CN(C)C(=O)CN(C)C returned miR-122 inh 0.
C[C@H](CO)N1C[C@H](C)[C@H](CN(C)S(C)(=O)=O)Oc2ncc(Br)cc2C1=O was read as miR-122 inh -1.
For C[C@H](CO)N1C[C@H](C)[C@@H](CN(C)Cc2ccccn2)Oc2ncc(C#Cc3ccc(F)cc3)cc2C1=O the results were miR-122 inh 3.
`C[C@H](CO)N1C[C@H](C)[C@H](CN(C)Cc2ccncc2)Oc2ncc(-c3cccc(F)c3)cc2C1=O` gave miR-122 inh -4.
Cc1ccc(-c2cnc3c(c2)C(=O)N([C@@H](C)CO)C[C@@H](C)[C@H](CN(C)C(=O)c2ccncc2)O3)cc1 was read as miR-122 inh 1.
COc1ccccc1-c1cnc2c(c1)C(=O)N([C@@H](C)CO)C[C@H](C)[C@@H](CN(C)Cc1ccccc1)O2 was read as miR-122 inh 3.
Screening COc1ccc(C#Cc2ccc3c(c2)O[C@@H](CN(C)C(=O)NC2CCCCC2)[C@H](C)CN([C@H](C)CO)S3(=O)=O)cc1 returned miR-122 inh -23.
Screening CC(C)CC#Cc1ccc2c(c1)O[C@@H](CN(C)C(=O)C1CCOCC1)[C@H](C)CN([C@@H](C)CO)S2(=O)=O returned miR-122 inh -16.
Screening Cc1nnc(NC(=O)CSc2nc(C(C)C)nc3sc(C)c(C)c23)s1 returned miR-122 inh 55*.
CCCn1c(CC)nc([N+](=O)[O-])c1S(=O)(=O)c1ccccc1 was read as miR-122 inh 48*.
CO[C@@H]1CN(C)C(=O)c2cc(NC(=O)c3ccc(F)cc3)ccc2OC[C@H](C)N(C)C[C@@H]1C was read as miR-122 inh -3.
`COc1ccccc1-c1cnc2c(c1)C(=O)N([C@H](C)CO)C[C@@H](C)[C@H](CN(C)C(=O)c1ccccc1)O2` gave miR-122 inh -8.
